{"source": "ChEMBL document CHEMBL4513216", "about": "“Probing the Open Global Health Chemical Diversity Library for Multistage-Active Starting Points for Next-Generation Antimalarials” (ACS Infect Dis, 2020)", "note": "Out of some 69,000 compounds screened, about 8,600 (12%) showed an effect of 50% or more. Only a selection was taken, and strong results are over-represented in it overall."}
{"system": "Plasmodium berghei", "assay": "Screen against P. berghei liver stage (PbLuc), transformed with Luciferase, at 10uM", "assay_type": "functional, HepG2", "conditions": "tested at 10 uM", "units": {"INHIBITION": "%"}}
{"smiles": "CNC(=O)c1ccc(-c2ccc(CNC(=O)COC)cc2)nc1C", "INHIBITION": 10.9}
{"smiles": "CC(C)N(C)Cc1nnc2n1CCN(S(=O)(=O)C1CC1)CC2", "INHIBITION": 29}
{"smiles": "Cc1cc(C)c2nc(CN(C)C(C)c3ccncn3)cc(O)c2c1", "note": "(stereo not drawn)", "INHIBITION": -33.3}
{"smiles": "COCCn1cc(NC(=O)N(CCC(N)=O)Cc2ccccc2)cn1", "INHIBITION": -1.25}
{"smiles": "CCN1CCC(NC(=O)CNC(C)Cn2cccn2)CC1", "note": "(stereo not drawn)", "INHIBITION": 88.6}
{"smiles": "CCn1ncc2c1C(COCC1CC1)CN(c1ccncn1)C2", "note": "(stereo not drawn)", "INHIBITION": -15.1}
{"smiles": "CCNC(=O)NC(C)c1nc(-c2ccc(Br)cc2)no1", "note": "(stereo not drawn)", "INHIBITION": 33.5}
{"smiles": "O=C(CC1CCc2ccccc21)NCCSc1ccccn1", "note": "(stereo not drawn)", "INHIBITION": -8.25}
{"smiles": "CC(=O)N1CCC2(CC1)CNc1c(F)cccc12", "INHIBITION": 29.5}
{"smiles": "CCc1nccn1C1CCCN(C(=O)c2cnc3onc(C)c3c2)C1", "note": "(stereo not drawn)", "INHIBITION": 66.4}
{"smiles": "OC1(CNc2cccc(F)c2)CCNCC1", "INHIBITION": 28.5}
{"smiles": "O=c1c2ccccc2ncn1Cc1cc(C2CC2)[nH]n1", "INHIBITION": 18.5}
{"smiles": "CN(C)C(=O)CCS(=O)(=O)Cc1cc(Cl)c2c(c1)OCO2", "INHIBITION": 44.3}
{"smiles": "CS(=O)(=O)NCCC1CCCCN1C(=O)NCCc1ccccn1", "note": "(stereo not drawn)", "INHIBITION": -25.6}
{"smiles": "Cc1nc(CN2CCCn3cnc(COC(C)C)c3C2)cs1", "INHIBITION": 66}
{"smiles": "Cc1cc(CNC(=O)Cc2c(C)nc3cc(=O)[nH]n3c2C)no1", "INHIBITION": 31.1}
{"smiles": "COC(=O)C1Cc2nc[nH]c2CN1Cc1ccc(Sc2ncccn2)o1", "note": "(stereo not drawn)", "INHIBITION": 35.7}
{"smiles": "O=C(NC1CC1)C1CN(c2nc3ccccc3s2)CCN1", "note": "(stereo not drawn)", "INHIBITION": 65.6}
{"smiles": "CC(C)Sc1nnnn1C1CCCC1", "INHIBITION": 66.9}
{"smiles": "Cc1cc(N2CCC(N(C)Cc3cc(=O)c(O)co3)CC2)nc(C)n1", "INHIBITION": 28.7}
{"smiles": "COCc1cncc2c1CCN(C(=O)c1cscn1)C2", "INHIBITION": 21.3}
{"smiles": "COC(=O)CNC(=O)c1nc(Br)sc1C(C)C", "INHIBITION": 45.3}
{"smiles": "CCN1CC[C@@]2(C(=O)N3CCOCC3)CCN(C(=O)C(C)C)CC[C@@H]12", "INHIBITION": 14.9}
{"smiles": "CCCN1C(=O)[C@@H]2CC[C@H]1CN(S(=O)(=O)c1cccc(Cl)c1)C2", "INHIBITION": -26.8}
{"smiles": "O=c1[nH]c2c(c(=O)n1C1CCCCC1)CCC2NCCc1ccccc1", "note": "(stereo not drawn)", "INHIBITION": 37.9}
{"smiles": "Cc1ccc(-c2nnn(CCN3C(=O)CCC3=O)n2)cc1", "INHIBITION": -47.1}
{"smiles": "O=C(NCc1ccco1)[C@@H]1CCO[C@@H]2CCN(CC3CC3)C[C@@H]21", "INHIBITION": 67.2}
{"smiles": "CS(=O)(=O)N1CCN(c2ccnc(N3CCCCC3)n2)CC1", "INHIBITION": 58.5}
{"smiles": "CNc1cc(N2CCCC2CNCc2ccc(Cl)o2)ncn1", "note": "(stereo not drawn)", "INHIBITION": 56.9}
{"smiles": "COc1cccc2c1OCC(C(=O)N1Cc3ccccc3C1)C2", "note": "(stereo not drawn)", "INHIBITION": 44.8}
{"smiles": "O=C(NCC(F)F)c1ccc(S(=O)(=O)N2CCCC(O)C2)cc1", "note": "(stereo not drawn)", "INHIBITION": 37.3}
{"smiles": "O=C(CN1CCOC(Cn2cccn2)C1)NCCc1cccs1", "note": "(stereo not drawn)", "INHIBITION": 6.49}
{"smiles": "NC(=O)C1CCN(C(=O)c2ccc(OCc3cscn3)cc2)CC1", "INHIBITION": 56.85}
{"smiles": "COCCn1c(-c2cccc(OC)c2)cnc1NC(=O)NCC(C)C", "INHIBITION": 25.1}
{"smiles": "CC(SCC(=O)NC(N)=O)c1ccccc1F", "note": "(stereo not drawn)", "INHIBITION": 24.7}
{"smiles": "Cc1nn(C)c2sc(C(=O)N3CCCC(n4ccnc4C)C3)cc12", "note": "(stereo not drawn)", "INHIBITION": 28.4}
{"smiles": "COC1C[C@@H]2CN(C(=O)c3cc4ccc(F)cc4[nH]3)C[C@@H]2C1", "note": "(stereo partly drawn)", "INHIBITION": -36.1}
{"smiles": "O=C(c1cocn1)N1C[C@@H]2CN(Cc3ccco3)CCO[C@@H]2C1", "INHIBITION": 63}
{"smiles": "Cc1cc(C)n(CC(=O)N(C)Cc2csc(-c3cccs3)n2)c(=O)n1", "INHIBITION": 38.5}
{"smiles": "Cc1noc(C)c1CN1CC[C@H]2OCC[C@@]2(C(=O)N2CCOCC2)C1", "INHIBITION": 47.4}
{"smiles": "CCC(C)(C)C(=O)Nc1ccc2ccn(CC(=O)NC)c2c1", "INHIBITION": -3.47}
{"smiles": "CC(c1ccon1)N(C)C(=O)C1CCN(C(=O)C2CC2)CC1", "note": "(stereo not drawn)", "INHIBITION": 34}
{"smiles": "COc1ccc([C@@H](C)n2ccnc2-c2cc3n(n2)CCCNC3)cc1", "INHIBITION": 15}
{"smiles": "Cn1nc(CNC(=O)C2CC2)cc1C1CC1", "INHIBITION": -62.4}
{"smiles": "COc1cc(C(=O)N(Cc2cnn(C)c2)C(C)C)ccc1OC(C)C", "INHIBITION": 27.8}
{"smiles": "CS(=O)(=O)N1CCCC1c1cccc(Cc2ccccc2F)n1", "note": "(stereo not drawn)", "INHIBITION": -51.4}
{"smiles": "CCC(NC(=O)C1CCN(C(=O)C2CC2)CC1)c1cn2cccnc2n1", "note": "(stereo not drawn)", "INHIBITION": 22.9}
{"smiles": "O=C(NC1CC1)c1cc(NC(=O)N2CCCC2)ccc1Cl", "INHIBITION": 31.9}
{"smiles": "Cc1nc(CN2CCC3(CCCN(C(=O)c4cnccn4)C3)C2)cs1", "note": "(stereo not drawn)", "INHIBITION": -2.46}
{"smiles": "CCCN1CCCn2c(nc(CNC(=O)c3ccsc3)cc2=O)C1", "INHIBITION": 18.5}
{"smiles": "CCOCC1CN(C(=O)[C@H]2CCCO2)Cc2nnn(CC3CC3)c21", "note": "(stereo partly drawn)", "INHIBITION": 57.1}
{"smiles": "CC(=O)N1CCN(C(=O)c2csc(-c3ccc(C)cc3C)n2)CC1", "INHIBITION": 17}
{"smiles": "Cc1nc2n(n1)CC(NCC(=O)NCCC1=CCCCC1)CC2", "note": "(stereo not drawn)", "INHIBITION": 40.4}
